Laboratory results from PubChem BioAssay (Tox21).
Values joined by “and” are separate entries in the source; they are usually repeats but may differ in a detail not shown here. Identical values can stand only once. Inconclusive results are not listed. Where a structure was tested more than once in an assay, its records may differ in their call. Active and inactive are the calls of the source. Unless noted, calls follow the shape of the dose curve; as a rule, active = well fitted curve in the direction sought with a large enough effect in the repeat runs; inconclusive = weak or mixed curves; inactive = no such curve, though single readings can be large; an effect the other way counts as inactive or inconclusive.

Legend:
[1] = target: Estrogen receptor (Homo sapiens) (UniProt P03372); test: qHTS assay to identify small molecule antagonists of the estrogen receptor alpha (ER-alpha) signaling pathway using the BG1 cell line in the presence of 0.1 nM 17-beta-estradiol (AID 1259244); also: nearly all actives have a fitted effect of over 50% in size; also: potency is read from the fitted curve at half-maximal effect
Chain of Estrogen receptor (Homo sapiens) (P03372 whole entry, looked up): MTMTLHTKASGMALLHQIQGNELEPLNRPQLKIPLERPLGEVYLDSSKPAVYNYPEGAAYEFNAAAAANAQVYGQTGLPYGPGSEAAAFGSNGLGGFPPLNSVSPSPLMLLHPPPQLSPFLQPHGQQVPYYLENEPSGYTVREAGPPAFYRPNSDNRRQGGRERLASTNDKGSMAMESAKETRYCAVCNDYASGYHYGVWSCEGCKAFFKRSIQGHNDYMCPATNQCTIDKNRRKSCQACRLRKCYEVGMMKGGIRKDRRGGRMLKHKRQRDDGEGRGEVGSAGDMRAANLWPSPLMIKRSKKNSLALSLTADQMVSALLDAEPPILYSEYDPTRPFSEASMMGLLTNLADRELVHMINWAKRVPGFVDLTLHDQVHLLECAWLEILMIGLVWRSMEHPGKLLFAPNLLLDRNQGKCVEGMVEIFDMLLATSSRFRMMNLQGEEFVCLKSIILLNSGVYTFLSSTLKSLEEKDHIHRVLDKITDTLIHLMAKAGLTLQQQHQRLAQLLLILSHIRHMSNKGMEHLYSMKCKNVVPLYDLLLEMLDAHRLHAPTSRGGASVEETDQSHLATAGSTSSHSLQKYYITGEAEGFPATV
In short: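 Luminescence after ONE-Glo (30 min, room temperature) measured ERE-luciferase activity in VM7Luc4E2 cells treated 22 h with compound and 0.1 nM final 17beta-estradiol as stimulator.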

[2] = qHTS assay to identify small molecule phospholipidosis (PLD) inducers (AID 1259344; active = well fitted curve in the direction sought with a large enough effect; an effect the other way counts as inactive or inconclusive)
In short: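 Cells (HepG2, 900 per well) attach for 4 h, receive LipidTOX Red and compound together, incubate 24 h at 37 C, are fixed 30 min with paraformaldehyde/Hoechst, then imaged at one site per well.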

[3] = qHTS assay to identify small molecule HDAC inhibitors (AID 1259364); also: potency is read from the fitted curve at half-maximal effect;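 also: wild-type HCT-116 cells with endogenous class I/II HDAC activity; nearly all actives have a fitted effect of over 45% in size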; as to activity change, negative = inhibition: top concentration of the series differs between compounds
In short: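 HCT-116 (wild type), 1,500 cells/well, overnight; compound 2 hr 37C 5% CO2; HDAC-Glo I/II reagent 30 min RT; luminescence readout.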

[4] = qHTS assay to identify small molecule HDAC inhibitors - cell viability counter screen (AID 1259365); also: series mostly up to about 92 µM; nearly all actives have a fitted effect of over 50% in size
In short: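 CellTiter-Glo luminescence (30 min, room temperature) reported viability after a 2 h compound exposure at 37 C. Cells: wild-type HCT-116, 1,500 per well, seeded the night before.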

[5] = qHTS assay to identify small molecule agonists of the sonic hedgehog signaling (Shh) pathway - cell viability counter screen (AID 1259366); also: nearly all actives have a fitted effect of over 50% in size; also: potency is read from the fitted curve at half-maximal effect
In short: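 Cytotoxicity counter screen: CellTiter-Fluor reagent added after 23 h compound exposure, then 1 h at 37C and fluorescence read. Cells were 3T3 Gli1-Luc, seeded 2,000 per well and dosed 4 h post-plating.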

[6] = qHTS assay to identify small molecule antagonists of the sonic hedgehog signaling (Shh) pathway - cell viability counter screen (AID 1259367); also: nearly all actives have a fitted effect of over 55% in size
In short: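 Cytotoxicity was assessed in parallel with Shh reporter activity by measuring live-cell protease fluorescence (CellTiter-Fluor) in NIH/3T3 cells stably carrying Gli1-Luc, treated with compound under conditioned medium stimulation for 23 hr plus 1 hr reagent incubation.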

[7] = qHTS assay to identify small molecule antagonists of the sonic hedgehog signaling (Shh) pathway (AID 1259369; calls by dose curve; also: nearly all actives have a fitted effect of over 45% in size; also: potency is read from the fitted curve at half-maximal effect)
In short: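 Luminescence readout: firefly Luc under Gli1 response element in 3T3Gli1-Luc cells (NIH/3T3 clone). Antagonist mode, stimulation by conditioned medium; compound exposure 24hr at 37 C, 5% CO2.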

[8] = target: Estrogen receptor beta (Homo sapiens) (UniProt Q92731); test: qHTS assay to identify small molecule agonists of the estrogen receptor beta (ER-beta) signaling pathway (AID 1259377; active = well fitted activation curve with a large enough effect in the signal ratio in the repeat runs, not every such curve was filed as active; the % refers to the signal ratio; also: potency is read from the fitted curve at half-maximal effect)
Chain of Estrogen receptor beta (Homo sapiens) (Q92731 whole entry, looked up): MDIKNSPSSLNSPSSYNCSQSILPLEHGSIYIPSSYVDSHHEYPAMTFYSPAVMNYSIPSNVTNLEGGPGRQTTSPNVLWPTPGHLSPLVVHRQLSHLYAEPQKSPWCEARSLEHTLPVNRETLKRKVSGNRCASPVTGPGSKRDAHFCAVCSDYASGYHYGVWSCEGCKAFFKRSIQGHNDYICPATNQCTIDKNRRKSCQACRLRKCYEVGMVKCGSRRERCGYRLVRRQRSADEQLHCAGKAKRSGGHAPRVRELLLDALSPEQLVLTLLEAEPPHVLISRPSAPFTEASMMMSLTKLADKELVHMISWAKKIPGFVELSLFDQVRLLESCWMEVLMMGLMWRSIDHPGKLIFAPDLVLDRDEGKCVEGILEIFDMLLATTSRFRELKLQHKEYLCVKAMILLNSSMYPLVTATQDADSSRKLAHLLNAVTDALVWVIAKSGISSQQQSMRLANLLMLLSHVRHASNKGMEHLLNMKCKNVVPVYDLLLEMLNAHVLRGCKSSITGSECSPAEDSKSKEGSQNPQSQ
In short: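 Ratiometric beta-lactamase FRET read-out came after 2 h substrate loading at room temperature. It followed 16 h compound treatment at 37C of GripTite HEK293T cells carrying a UAS-bla reporter, plated in 2% charcoal-stripped FBS medium.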

[9] = target: Estrogen receptor beta (Homo sapiens) (UniProt Q92731); test: qHTS assay to identify small molecule antagonists of the estrogen receptor beta (ER-beta) signaling pathway (AID 1259378; active = well fitted inhibition curve with a large enough effect in the signal ratio in the repeat runs, not every such curve was filed as active; the % refers to the signal ratio)
In short: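 ER-beta-UAS-bla HEK293T (GripTite) cells in 2% charcoal-stripped FBS medium were preincubated 6 hr at 37C, dosed with compound, then stimulated with 1 nM E2 (final) for 16 hr; beta-lactamase reporter read by B/G FRET fluorescence after 2 hr substrate loading.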

[10] = qHTS assay to identify small molecule agonists of the sonic hedgehog signaling (Shh) pathway (AID 1259368; calls by dose curve;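 also: NIH/3T3-derived 3T3Gli1-Luc cells carrying a stable Gli1-driven firefly luciferase reporter; series mostly up to about 92 µM; nearly all actives have a fitted effect of over 15% in size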)
In short: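 Read-out: firefly luciferase luminescence from a Gli1 response element reporter stably integrated in NIH/3T3-derived 3T3Gli1-Luc cells, measured 30 min at room temperature after reagent addition. Compound exposure lasted 24 hr at 37 C, 5% CO2.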
% is scaled to controls: 0 for no effect and ±100 for the full control effect.

CCN(CC)CCCC(C)Nc1ccnc2cc(Cl)ccc12 (configuration not stated)
inactive: activity change, negative = inhibition [1] 35.5% [at 8.39 µM] and -0.903% [at 19 µM] | outcome [2] | activity change, negative = inhibition [3] 5.21% [at 8.39 µM] and -11.7% [at 19 µM] | activity change, negative = cytotoxicity [4] 1.29% [at 8.39 µM] and -0.194% [at 19 µM] | viability change, negative = cytotoxic [5] 4.99% [at 8.39 µM] and -9.75% [at 19 µM] | viability change, negative = cytotoxic [6] -9.15% [at 8.39 µM] and -19.2% [at 19 µM] | activity change, negative = inhibition [7] -20.4% [at 8.39 µM] | activation [8] 1.76% [at 8.39 µM] and 0.415% [at 19 µM] | activity, negative = inhibition [9] -11.4% [at 8.39 µM]
active: Potency [7] 5.8 µM

c1ccc2c(c1)ccc1ccccc12
inactive: Potency [1] | Potency [3] | outcome [4] | Potency [5] | Potency [6] | outcome [10] | Potency [7]

Fc1ccc(Br)cc1
inactive: Potency [1] | Potency [3] | outcome [4] | Potency [5] | Potency [6] | outcome [10] | Potency [7]

CCCCCCOCCO
inactive: Potency [1] | Potency [3] | outcome [4] | Potency [5] | Potency [6] | outcome [10] | Potency [7] | Potency [8] | Potency [9]

OC[C@H]1O[C@@](CO)(O[C@H]2O[C@H](CO)[C@@H](O)[C@H](O)[C@H]2O)[C@@H](O)[C@@H]1O
inactive: Potency [1] | outcome [2] | Potency [3] | outcome [4] | Potency [5] | Potency [6] | outcome [10] | Potency [7] | Potency [8] | Potency [9]

O=C(O)CC(C(=O)O)C(CC(=O)O)C(=O)O (configuration not stated)
inactive: Potency [1] | Potency [3] | outcome [4] | Potency [5] | Potency [6] | outcome [10] | Potency [7]

CCc1ccc(CCOc2ccc(CC3SC(=O)NC3=O)cc2)nc1 (configuration not stated)
54.5 µM (active) and inactive: Potency [1]
inactive: outcome [2] | Potency [3] | outcome [4] | Potency [5] | Potency [6] | outcome [10] | Potency [7] | Potency [8]

O=C(OCCOCCOC(=O)c1ccccc1)c1ccccc1
inactive: Potency [1] | Potency [3] | outcome [4] | Potency [5] | Potency [6] | outcome [10] | Potency [7]

COS(C)(=O)=O
inactive: Potency [1] | Potency [3] | outcome [4] | Potency [5] | Potency [6] | outcome [10] | Potency [7]

O=C(O)c1cc(=O)c2c(OCC(O)COc3cccc4oc(C(=O)O)cc(=O)c34)cccc2o1
inactive: Potency [1] | outcome [2] | Potency [3] | outcome [4] | Potency [5] | Potency [6] | outcome [10] | Potency [7] | Potency [8] | Potency [9]

C#C[C@]1(O)CC[C@H]2[C@@H]3CCC4=CC(=O)CC[C@@H]4[C@H]3CC[C@@]21C
inactive: Potency [1] | outcome [2] | Potency [3] | outcome [4] | Potency [5] | Potency [6] | outcome [10] | Potency [9]
active: Potency [7] 21.7 µM and 29.8 µM | Potency [8] 1.37 µM and 4.22 µM

O=C(O)c1ccccc1C(c1ccc(O)cc1)c1ccc(O)cc1
inactive: Potency [1] | Potency [3] | outcome [4] | Potency [5] | Potency [6] | outcome [10] | Potency [7] | Potency [8] | Potency [9]

c1ccc2scnc2c1
inactive: Potency [1] | Potency [3] | outcome [4] | Potency [5] | Potency [6] | outcome [10] | Potency [7] | Potency [8] | Potency [9]

CC(=O)Nc1cccc(O)c1
inactive: Potency [1] | outcome [2] | Potency [3] | outcome [4] | Potency [5] | Potency [6] | outcome [10] | Potency [7] | Potency [8] | Potency [9]

O=C(O)c1cc(O)c(O)c(O)c1
inactive: Potency [1] | outcome [2] | Potency [3] | outcome [4] | outcome [10]
61.7 µM (active) and inactive: Potency [5]
27.6 µM (active) and inactive: Potency [7]

CN(C)CCCN
inactive: Potency [1] | Potency [3] | outcome [4] | Potency [5] | Potency [6] | outcome [10] | Potency [7]

O=c1[nH]c(=O)n([C@H]2CCCO2)cc1F
inactive: outcome [2] | Potency [3] | outcome [4] | Potency [5] | Potency [6] | outcome [10] | Potency [7] | Potency [9]

COCCCOc1ccnc(CS(=O)c2nc3ccccc3[nH]2)c1C (configuration not stated)
30.5 µM (active) and inactive: Potency [3]
inactive: outcome [2] | outcome [4] | Potency [5] | outcome [10] | Potency [7] | Potency [8] | Potency [9]

O=C1CCC(N2C(=O)c3ccccc3C2=O)C(=O)N1 (configuration not stated)
inactive: outcome [2] | Potency [3] | outcome [4] | Potency [5] | Potency [6] | outcome [10] | Potency [7] | Potency [8] | Potency [9]

COc1ccc(NC(C)=O)cc1N
inactive: Potency [1] | Potency [3] | outcome [4] | Potency [5] | outcome [10] | Potency [7] | Potency [8] | Potency [9]

C=C(C)C(=O)O[C@H]1C[C@@H]2CC[C@@]1(C)C2(C)C
inactive: Potency [3] | outcome [4] | Potency [5] | Potency [6] | outcome [10] | Potency [7] | Potency [9]
2.71 µM (active) and inactive: Potency [1]

CCCCCCCC(=O)OC
inactive: Potency [1] | outcome [4] | Potency [5] | Potency [6] | outcome [10] | Potency [7] | Potency [8] | Potency [9]

Cc1ccc(N(C)C)cc1
inactive: Potency [1] | Potency [3] | outcome [4] | Potency [5] | outcome [10] | Potency [7] | Potency [8] | Potency [9]
